The values below come from ChEMBL document CHEMBL2218924, “A broad activity screen in support of a chemogenomic map for kinase signalling research and drug discovery” (Biochem J, 2013).

Experiment [1] has as its target Vascular endothelial growth factor receptor 3 (Homo sapiens) (UniProt P35916). As to conditions: at 10 µM.
Experiment [2] has as its target Macrophage colony-stimulating factor 1 receptor (Homo sapiens) (UniProt P07333). The note with it: at 1 µM.
For experiment [3] the target is unchanged. The note with it: at 10 µM.
In experiment [4] the target is Tyrosine-protein kinase Fyn (Homo sapiens) (UniProt P06241). As to conditions: at 1 µM.
Experiment [5] shares this target. As to conditions: at 10 µM.
Experiment [6] deals with T1, Mitogen-activated protein kinase kinase kinase kinase 2 (Homo sapiens) (UniProt Q12851).
T1 sequence (whole entry): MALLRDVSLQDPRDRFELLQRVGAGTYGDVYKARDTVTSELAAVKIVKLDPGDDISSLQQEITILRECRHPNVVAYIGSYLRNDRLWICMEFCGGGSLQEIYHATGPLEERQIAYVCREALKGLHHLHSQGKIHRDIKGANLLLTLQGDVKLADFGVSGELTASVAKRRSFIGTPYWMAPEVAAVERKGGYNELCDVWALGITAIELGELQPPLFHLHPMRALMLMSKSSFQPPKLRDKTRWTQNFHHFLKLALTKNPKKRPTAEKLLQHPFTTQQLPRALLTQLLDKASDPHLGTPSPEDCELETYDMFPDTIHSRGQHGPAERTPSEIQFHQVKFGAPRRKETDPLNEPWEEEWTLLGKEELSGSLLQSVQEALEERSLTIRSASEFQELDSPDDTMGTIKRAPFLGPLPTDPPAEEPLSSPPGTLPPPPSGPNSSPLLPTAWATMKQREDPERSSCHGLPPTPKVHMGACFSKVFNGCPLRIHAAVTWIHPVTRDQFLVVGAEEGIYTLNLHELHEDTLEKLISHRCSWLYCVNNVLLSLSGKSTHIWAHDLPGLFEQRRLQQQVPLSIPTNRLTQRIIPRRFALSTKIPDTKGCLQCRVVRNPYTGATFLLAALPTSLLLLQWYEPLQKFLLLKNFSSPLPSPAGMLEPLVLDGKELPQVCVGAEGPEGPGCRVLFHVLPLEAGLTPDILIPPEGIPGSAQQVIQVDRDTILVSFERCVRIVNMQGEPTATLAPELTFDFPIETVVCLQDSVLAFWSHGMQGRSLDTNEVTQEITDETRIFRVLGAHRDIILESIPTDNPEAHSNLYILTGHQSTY
The note with it: at 1 µM.

In experiment [7] the target is T1, Mitogen-activated protein kinase kinase kinase kinase 2 (Homo sapiens). The note with it: at 10 µM.
Experiment [8] concerns the target G protein-coupled receptor kinase 5 (Homo sapiens) (UniProt P34947). As to conditions: at 10 µM.
The target of experiment [9] is G protein-coupled receptor kinase 6 (Homo sapiens) (UniProt P43250). The note with it: at 10 µM.
The target of experiment [10] is T2, Rhodopsin kinase GRK7 (Homo sapiens) (UniProt Q8WTQ7).
T2 sequence (whole entry): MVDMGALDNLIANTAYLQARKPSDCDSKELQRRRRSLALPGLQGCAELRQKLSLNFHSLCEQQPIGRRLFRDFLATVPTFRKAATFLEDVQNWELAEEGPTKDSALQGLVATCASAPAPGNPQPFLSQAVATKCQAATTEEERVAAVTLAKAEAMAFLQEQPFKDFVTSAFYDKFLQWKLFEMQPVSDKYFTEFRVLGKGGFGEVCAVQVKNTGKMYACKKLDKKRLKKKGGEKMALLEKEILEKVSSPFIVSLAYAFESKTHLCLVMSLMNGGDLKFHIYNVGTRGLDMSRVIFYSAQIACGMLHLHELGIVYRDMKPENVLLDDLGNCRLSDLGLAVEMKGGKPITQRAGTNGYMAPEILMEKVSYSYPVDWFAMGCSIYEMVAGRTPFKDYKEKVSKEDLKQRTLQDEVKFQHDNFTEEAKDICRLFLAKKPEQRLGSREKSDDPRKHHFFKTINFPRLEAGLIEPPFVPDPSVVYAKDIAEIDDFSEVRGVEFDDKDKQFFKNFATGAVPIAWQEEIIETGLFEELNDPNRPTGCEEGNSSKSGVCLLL
As to conditions: at 1 µM.

Sequence of G protein-coupled receptor kinase 5 (Homo sapiens) (P34947 whole entry, looked up): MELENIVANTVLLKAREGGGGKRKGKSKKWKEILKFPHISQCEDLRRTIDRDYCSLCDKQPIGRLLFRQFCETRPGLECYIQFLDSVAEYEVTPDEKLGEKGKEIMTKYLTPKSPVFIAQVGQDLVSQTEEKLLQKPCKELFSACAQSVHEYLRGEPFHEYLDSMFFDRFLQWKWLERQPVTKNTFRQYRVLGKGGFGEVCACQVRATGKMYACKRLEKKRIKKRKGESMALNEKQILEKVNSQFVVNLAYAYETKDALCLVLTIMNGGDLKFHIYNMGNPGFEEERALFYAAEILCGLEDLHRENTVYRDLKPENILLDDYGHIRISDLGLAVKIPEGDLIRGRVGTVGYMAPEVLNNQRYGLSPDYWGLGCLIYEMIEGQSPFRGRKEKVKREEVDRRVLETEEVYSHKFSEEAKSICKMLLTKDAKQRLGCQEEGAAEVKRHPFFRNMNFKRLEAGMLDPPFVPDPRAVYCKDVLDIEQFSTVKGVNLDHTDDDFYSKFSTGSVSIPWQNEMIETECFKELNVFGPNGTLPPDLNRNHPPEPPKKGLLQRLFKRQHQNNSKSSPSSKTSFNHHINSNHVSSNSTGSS
Sequence of Tyrosine-protein kinase Fyn (Homo sapiens) (P06241 2-537 limits assumed): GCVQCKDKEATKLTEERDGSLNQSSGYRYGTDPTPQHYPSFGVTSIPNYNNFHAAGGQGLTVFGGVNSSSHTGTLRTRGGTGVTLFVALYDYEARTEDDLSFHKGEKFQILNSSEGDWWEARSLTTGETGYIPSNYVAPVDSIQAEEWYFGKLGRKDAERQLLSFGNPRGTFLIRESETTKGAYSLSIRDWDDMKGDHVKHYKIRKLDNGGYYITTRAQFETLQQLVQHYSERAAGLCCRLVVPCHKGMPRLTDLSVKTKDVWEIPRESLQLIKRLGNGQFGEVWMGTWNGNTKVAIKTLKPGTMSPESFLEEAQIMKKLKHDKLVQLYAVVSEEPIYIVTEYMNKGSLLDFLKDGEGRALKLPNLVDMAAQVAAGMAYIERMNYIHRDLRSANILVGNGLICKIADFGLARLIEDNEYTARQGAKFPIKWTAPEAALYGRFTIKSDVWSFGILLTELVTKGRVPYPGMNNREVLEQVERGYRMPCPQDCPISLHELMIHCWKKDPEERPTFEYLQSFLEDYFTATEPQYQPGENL
Sequence of Vascular endothelial growth factor receptor 3 (Homo sapiens) (P35916 whole entry): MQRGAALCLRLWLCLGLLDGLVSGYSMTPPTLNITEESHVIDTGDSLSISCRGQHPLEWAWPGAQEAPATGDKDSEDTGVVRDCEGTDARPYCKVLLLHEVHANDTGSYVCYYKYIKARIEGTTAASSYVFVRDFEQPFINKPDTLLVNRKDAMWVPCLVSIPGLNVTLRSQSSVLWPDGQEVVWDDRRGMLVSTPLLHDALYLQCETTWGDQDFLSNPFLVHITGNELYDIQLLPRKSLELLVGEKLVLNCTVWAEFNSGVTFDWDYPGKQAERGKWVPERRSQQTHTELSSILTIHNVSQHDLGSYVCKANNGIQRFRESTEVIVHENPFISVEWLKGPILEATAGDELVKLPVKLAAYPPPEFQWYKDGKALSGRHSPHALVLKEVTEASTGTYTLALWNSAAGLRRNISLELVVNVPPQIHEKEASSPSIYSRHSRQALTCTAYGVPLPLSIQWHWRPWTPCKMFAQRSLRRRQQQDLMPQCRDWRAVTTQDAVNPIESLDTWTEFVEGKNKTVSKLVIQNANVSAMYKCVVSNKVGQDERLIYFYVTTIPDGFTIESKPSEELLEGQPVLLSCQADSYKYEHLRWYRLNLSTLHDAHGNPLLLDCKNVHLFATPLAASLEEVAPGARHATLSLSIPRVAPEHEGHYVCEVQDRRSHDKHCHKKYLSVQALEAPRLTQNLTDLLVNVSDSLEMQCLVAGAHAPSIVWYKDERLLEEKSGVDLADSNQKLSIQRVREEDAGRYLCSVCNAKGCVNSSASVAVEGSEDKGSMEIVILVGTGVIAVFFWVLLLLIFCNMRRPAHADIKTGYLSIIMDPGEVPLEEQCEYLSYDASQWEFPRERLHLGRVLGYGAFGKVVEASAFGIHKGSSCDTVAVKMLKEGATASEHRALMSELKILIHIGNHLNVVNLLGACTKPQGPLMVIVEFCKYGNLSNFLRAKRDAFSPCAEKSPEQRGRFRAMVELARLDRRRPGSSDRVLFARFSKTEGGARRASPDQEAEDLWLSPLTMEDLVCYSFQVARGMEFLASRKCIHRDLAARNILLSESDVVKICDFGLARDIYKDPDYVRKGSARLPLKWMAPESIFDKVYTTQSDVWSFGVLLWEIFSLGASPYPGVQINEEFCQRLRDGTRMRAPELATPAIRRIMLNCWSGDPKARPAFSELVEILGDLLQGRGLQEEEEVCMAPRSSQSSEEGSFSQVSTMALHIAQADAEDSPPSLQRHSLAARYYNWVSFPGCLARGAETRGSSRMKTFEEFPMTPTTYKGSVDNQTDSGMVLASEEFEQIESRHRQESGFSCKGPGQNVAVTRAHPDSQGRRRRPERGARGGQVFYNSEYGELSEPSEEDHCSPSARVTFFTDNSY
Sequence of Macrophage colony-stimulating factor 1 receptor (Homo sapiens) (P07333 whole entry): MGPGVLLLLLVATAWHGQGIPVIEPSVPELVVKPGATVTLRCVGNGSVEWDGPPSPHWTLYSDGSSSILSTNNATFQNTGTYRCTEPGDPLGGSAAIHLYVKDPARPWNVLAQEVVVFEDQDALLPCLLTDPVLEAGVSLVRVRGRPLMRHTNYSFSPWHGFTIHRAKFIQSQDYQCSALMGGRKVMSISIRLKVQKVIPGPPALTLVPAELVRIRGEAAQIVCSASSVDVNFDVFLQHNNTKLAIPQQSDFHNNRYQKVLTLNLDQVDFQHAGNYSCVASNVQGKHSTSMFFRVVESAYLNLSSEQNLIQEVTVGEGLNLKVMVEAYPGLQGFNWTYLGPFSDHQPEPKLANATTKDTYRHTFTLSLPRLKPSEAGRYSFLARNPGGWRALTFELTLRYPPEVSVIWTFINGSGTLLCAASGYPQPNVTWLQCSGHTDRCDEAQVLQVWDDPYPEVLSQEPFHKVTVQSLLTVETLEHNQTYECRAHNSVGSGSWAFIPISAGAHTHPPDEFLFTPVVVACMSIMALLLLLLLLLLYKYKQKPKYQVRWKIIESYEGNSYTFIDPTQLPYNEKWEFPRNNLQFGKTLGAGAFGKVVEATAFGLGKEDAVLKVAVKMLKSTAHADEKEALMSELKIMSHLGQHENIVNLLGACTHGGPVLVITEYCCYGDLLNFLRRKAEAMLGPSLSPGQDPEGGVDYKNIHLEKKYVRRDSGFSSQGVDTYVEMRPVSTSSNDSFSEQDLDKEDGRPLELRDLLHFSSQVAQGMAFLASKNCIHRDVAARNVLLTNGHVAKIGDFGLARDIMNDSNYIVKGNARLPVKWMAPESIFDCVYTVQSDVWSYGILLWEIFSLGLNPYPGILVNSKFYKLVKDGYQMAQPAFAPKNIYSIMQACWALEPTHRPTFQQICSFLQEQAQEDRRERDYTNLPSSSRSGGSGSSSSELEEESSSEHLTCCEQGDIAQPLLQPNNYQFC
Sequence of G protein-coupled receptor kinase 6 (Homo sapiens) (P43250 whole entry, looked up): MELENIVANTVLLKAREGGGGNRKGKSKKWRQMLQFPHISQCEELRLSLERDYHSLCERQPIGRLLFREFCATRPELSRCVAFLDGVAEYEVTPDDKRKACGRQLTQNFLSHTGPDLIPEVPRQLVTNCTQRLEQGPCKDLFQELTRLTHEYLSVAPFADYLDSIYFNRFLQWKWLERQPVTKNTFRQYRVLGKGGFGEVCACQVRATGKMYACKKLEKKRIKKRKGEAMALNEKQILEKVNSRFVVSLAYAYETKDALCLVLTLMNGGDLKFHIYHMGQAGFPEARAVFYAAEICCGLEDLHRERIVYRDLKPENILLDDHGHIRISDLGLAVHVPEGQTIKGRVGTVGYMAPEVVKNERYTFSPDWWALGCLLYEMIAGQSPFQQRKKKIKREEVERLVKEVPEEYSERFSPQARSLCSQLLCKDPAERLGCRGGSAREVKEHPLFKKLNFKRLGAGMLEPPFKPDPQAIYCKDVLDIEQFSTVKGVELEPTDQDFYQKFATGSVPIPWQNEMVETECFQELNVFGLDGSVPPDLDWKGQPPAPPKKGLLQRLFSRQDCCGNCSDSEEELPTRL

Regarding `c1ccc(-c2n[nH]cc2-c2ccnc3ccccc23)nc1`, the residual activity amounted to 10% in [1]; 71% in [2]; 76% in experiment [3]; 94% in [4]; 22% in experiment [5]; 43% in [6]. The residual activity in experiment [7] was determined as 27%; in [8], 103%; in [9], 87%; in [10] it was 93%.

With `COc1cc2ncc(-c3ccccc3)nc2cc1OC`, the residual activity in experiment [1] was determined as 17%; in experiment [2], 30%; in experiment [3] it was 7%; in [5] it was 84%; in experiment [6], 96%; in [7] it was 90%. For the same molecule, the residual activity in experiment [9] turned out to be 91%.

As to `CC(C)n1cnc2/c(=N/c3cccc(Cl)c3)nc(NCCO)[nH]c21`, the residual activity in experiment [1] came to 5%; in [2], 83%; in experiment [3], 39%; in experiment [4], 21%; in experiment [5], 3%; in [6] it was 35%. In addition, the residual activity in experiment [7] turned out to be 19%; in experiment [8] it was 61%; in experiment [9] it was 53%; in experiment [10] it was 76%.

`CCOc1cc2ncnc(Nc3cccc(Br)c3)c2cc1OCC`: the residual activity in experiment [1] amounted to 4%; in [2] it was 73%; in [3] it was 27%; in experiment [4], 26%; in experiment [5] it was 4%; in [6], 78%. The residual activity amounted to 39% in [7], 84% in experiment [8], 90% in [9] and 94% in experiment [10].

In the case of `Nc1ccc2ncnc(NCCc3ccc(Oc4ccccc4)cc3)c2c1`, the residual activity is 6% in experiment [1]; 72% in experiment [2]; 75% in experiment [4]; 66% in experiment [5]; 72% in experiment [6]; 68% in [7]. The values for the residual activity in [8], in [9] and in experiment [10] were 97%, 95% and 110%, respectively.

Turning to `Oc1c2ccccc2c2c3c(cccc13)N=N2`, the residual activity in [1] is 0%; in experiment [2], 36%; in [3] it was 9%; in experiment [4] it was 60%; in experiment [5], 47%; in experiment [6], 16%. The residual activity in experiment [7] amounted to 2%; in experiment [8], 63%; in [9], 81%; in [10], 71%.

`O=C1NC(=O)/C(=C/c2ccc3c(c2)OC(F)(F)O3)S1`: the residual activity was found to be 83% in experiment [1]; 56% in [2]; 72% in experiment [3]; 93% in experiment [4]; 79% in experiment [5]; 106% in experiment [6]. The residual activity in [7] amounted to 87%; in experiment [8] it was 101%; in experiment [9], 87%; in [10] it was 107%.

For `N#C/C(=C(\N)Sc1ccc(N)cc1)c1ccccc1C(F)(F)F`, the residual activity was determined as 64% in experiment [1]; 86% in experiment [2]; 68% in [3]; 71% in experiment [4]; 13% in experiment [5]; 69% in experiment [6]. Moreover, the residual activity turned out to be 72% in experiment [7], 95% in [8], 93% in [9] and 97% in experiment [10].

With `C[C@@H](N)[C@H]1CC[C@H](C(=O)Nc2ccncc2)CC1`, the residual activity in experiment [1] was determined as 104%; in experiment [2], 98%; in experiment [3] it was 110%; in [4], 111%; in experiment [5] it was 112%; in experiment [7], 88%. The residual activity amounted to 90% in experiment [8], 106% in [9] and 97% in experiment [10].

As to `COc1cc2ncnc(Nc3ccc(O)c(Br)c3)c2cc1OC`, the residual activity in experiment [1] worked out at 2%; in [2], 63%; in [3], 22%; in [4], 49%; in experiment [5], 9%; in experiment [6], 52%. Further, the residual activity is 18% in experiment [7], 89% in [8], 78% in [9] and 75% in [10].

Regarding `O=C1NC(=O)c2cc(Nc3ccc(F)cc3)c(Nc3ccc(F)cc3)cc21`, the residual activity in experiment [1] is 65%; in experiment [2], 75%; in experiment [3] it was 54%; in experiment [4], 68%; in experiment [5], 50%; in experiment [6], 81%. Also, the residual activity stood at 71% in experiment [7], 90% in experiment [8], 81% in experiment [9] and 93% in experiment [10].

Take `Cc1cccc(-c2[nH]c(C(C)(C)C)nc2-c2ccc3c(c2)OCO3)n1`: the residual activity in [1] was 90%; in [4], 105%; in experiment [5], 93%; in experiment [6], 96%; in experiment [7], 83%; in experiment [8] it was 103%. Further, the residual activity is 87% in [9] and 97% in experiment [10].

Turning to `Nc1n[nH]c2nnc(-c3c(-c4ccccc4)nn4ccccc34)cc12`, the residual activity in experiment [1] is 23%; in experiment [2], 67%; in experiment [3] it was 28%; in experiment [4] it was 71%; in [5] it was 52%; in experiment [6], 67%. The residual activity in [7] is 24%; in experiment [8], 99%; in [9] it was 89%; in experiment [10] it was 83%.

As for `O=c1c2ccccc2[nH]c(=S)n1CCN1CCC(=C(c2ccc(F)cc2)c2ccc(F)cc2)CC1`, the residual activity in experiment [1] came out at 92%; in experiment [2], 69%; in experiment [3], 84%; in experiment [4] it was 89%; in [5], 46%; in [6], 93%. The residual activity in experiment [7] stood at 82%; in experiment [8], 89%; in [9] it was 90%; in experiment [10], 93%.

As for `Cc1cc(Nc2nc(-c3ccccc3)nc3ccccc23)n[nH]1`, the residual activity is 1% in experiment [1]; 4% in experiment [2]; 0% in experiment [3]; 2% in experiment [4]; -2% in [5]; 38% in experiment [6]. The figures for the residual activity in experiment [7], in experiment [9] and in experiment [10] were 6%, 65% and 55%, respectively.

On to `CCN(CC)C(=O)c1ccc(Nc2nc(OCC3CCCCC3)c3nc[nH]c3n2)cc1`, for which the residual activity stood at 0% in experiment [1]; 1% in [2]; 2% in experiment [3]; 35% in experiment [4]; 5% in experiment [5]; 33% in experiment [6]. Moreover, the residual activity is 3% in experiment [7] and 97% in [10].

`Cc1ccc(NC2=CC(=O)c3sc(C)nc3C2=O)cc1`: the residual activity in [1] was found to be 84%; in experiment [2] it was 96%; in [3], 79%; in experiment [4], 82%; in [5], 93%; in experiment [6], 86%. Also, the residual activity came out at 99% in experiment [8], 85% in experiment [9] and 84% in experiment [10].

In the case of `CC(=O)c1ccc(N2CCOCC2)cc1O`, the residual activity worked out at 88% in [1]; 80% in experiment [4]; 96% in [5]; 91% in experiment [6]; 89% in [7]; 86% in experiment [8]. For the same molecule, the values for the residual activity in [9] and in experiment [10] were 91% and 95%, respectively.
